Compound activity as filed in PubChem BioAssay.
ELG1 repair inh – qHTS screen for small molecules that inhibit ELG1-dependent DNA repair in human embryonic kidney (HEK293T) cells expressing luciferase-tagged ELG1; HEK293T ELG1-luciferase reporter, luminescence, 16 h; DNA damage induced by 5-fluorouridine; Potency, µM (doses to about 46.1 µM), for inactives: at the highest dose activity change, negative = inhibition, usual class: inhibitors; 2.3% of 330,000 active; AID 504467, 2011; further: potency means the concentration at half of the fitted maximal effect; nearly all actives have a fitted effect of over 55% in size
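DMSO vehicle served as the neutral condition. Each well held 2,000 cells given 5-fluorouridine plus compound; after 16 hr at 37 °C/5% CO2, ONE-Glo was added and luciferase measured 30 min later.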
HT1080-NT tox – qHTS for induction of synthetic lethality in tumor cells producing 2HG: qHTS for the HT-1080-NT fibrosarcoma cell line. 1.6% of 360,000 active. Potency, µM (doses to about 46.1 µM), for the others: at the highest dose activity, negative = less viability, most hits filed as cytotoxic. HT-1080-NT fibrosarcoma viability, CellTiter-Glo ATP luminescence, 48 h. AID 686970, 2013;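 further: NT is the 2HG producing partner of a matched IDH1 knockdown line; potency means the concentration at half of the fitted maximal effect; 0% = DMSO-treated cells and -100% = media-only wells without cells; nearly all actives have a fitted effect of over 55% in size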
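Luminescent CellTiter-Glo readout after 48 hours of compound exposure at 37 degrees C defined viability of HT-1080-NT cells. Activity was normalized to DMSO wells and cell-free media wells; concentration-response curves were fitted and assigned curve classes.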
DT40 TDP1 no CPT – qHTS for Inhibitors of human tyrosyl-DNA phosphodiesterase 1 (TDP1): qHTS in cells in absence of CPT; DT40 Tdp1-/- hTDP1 cells, no CPT, ATP luminescence, 48 h; Potency, µM (top dose mostly 46.2 µM), inactives show top-dose activity change, negative = growth inhibition, usual class: inhibitors; 15% of 420,000 active; AID 686978, 2013; further: potency means the concentration at half of the fitted maximal effect; nearly all actives have a fitted effect of over 55% in size
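Seeded 400 DT40-hTDP1 cells/well (vehicle DMSO, no 20 nM CPT); pinned compounds; ≥48 hr at 37 °C; CellTiter-Glo luminescence as viability measure.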
IL1B secr inh – qHTS for Inhibitors of Inflammasome Signaling: IL-1-beta AlphaLISA Primary Screen | 4.7% of 360,000 active | THP-1 LPS/ATP IL-1B secretion, AlphaLISA, 16 h; hits give low values | activity change, % at 57.5 µM; in the data active means activity change below about -50%; inconclusive means mostly about -30% to -49%
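THP-1 cells pretreated 1 hr with compounds (up to 57.5 uM final), then stimulated with LPS (250 ng/mL final) plus ATP (1.25 mM final); secreted IL-1B measured by AlphaLISA after 16 hr, decreased signal indicating inhibition.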
HT1080 IDH1KD tx – qHTS for induction of synthetic lethality in tumor cells producing 2HG: qHTS for the HT-1080-IDH1KD cell line. AID 686971, 2013. HT-1080 IDH1 knockdown viability, ATP luminescence, 48 h. 2% of 360,000 active. Potency, µM (doses to about 46.1 µM), for inactives: top-dose activity, negative = toxicity, actives largely listed as cytotoxic;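 further: potency means the concentration at half of the fitted maximal effect; 0% = DMSO wells and -100% = cell-free medium wells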
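IDH1KD HT-1080 cells, 750/well, RPMI + 5% FBS; compound pinned after 2 h settling; 48 h, 37 °C; CellTiter-Glo luminescence; % activity normalised to DMSO and no-cell wells; curves fitted, classed by r2 and efficacy.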
TDP1 cell CPT – qHTS for Inhibitors of human tyrosyl-DNA phosphodiesterase 1 (TDP1): qHTS in cells in presence of CPT; Potency, µM (series often up to 46.2 µM), without a hit: at the top dose activity change, negative = growth inhibition, most hits filed as inhibitors; chicken DT40 Tdp1-/-;hTDP1 cells + 20 nM CPT, ATP luminescence, 48 h; 12% of 420,000 active; further: potency means the concentration at half of the fitted maximal effect; nearly all actives have a fitted effect of over 55% in size
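Chicken DT40 Tdp1-/- cells stably complemented with human TDP1 were seeded at 400 cells/well in medium containing 20 nM camptothecin, exposed to pin-transferred compounds, and grown at 37 °C for at least 48 hr. Viability was read as ATP luminescence.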
Active calls of the source: *; u = inconclusive; x = not tested or not shown. The list is not random: actives were taken first. Their share in the collection is about 19%. Unless noted, the call rests on the fitted dose curve; in most records, active means well fitted curve in the direction sought with a large enough effect; inconclusive means small, poorly fitted or top-dose-only effect, or another doubt; inactive means no such curve, though single readings can be large; an effect the other way counts as inactive or inconclusive. Unless noted, on the % scale 0 is the no-effect control and ±100 the full control effect.

SMILES | ELG1 repair inh | HT1080-NT tox | DT40 TDP1 no CPT | IL1B secr inh | HT1080 IDH1KD tx | TDP1 cell CPT
CCCCC[n+]1cccc2c3ccccc3ccc21 | u | u | 0.0073µM* | -77* | 9.2µM* | 0.52µM*
CCCn1nc(NC(=O)c2cccc(Cl)c2)c2cc3cccc(C)c3nc21 | x | x | -13% | x | x | u
CS(=O)(=O)N1CCN(CC(=O)NC2CCCCC2)CC1 | -8% | -11% | -30% | -9 | 8% | 1%
C=CCN1C(=O)S/C(=C/c2ccsc2)C1=O | u | 4% | -24% | -1 | -2% | u
CCc1ccc(NC(=O)C(=O)NCC(c2ccc3c(c2)OCO3)N2CCN(C)CC2)cc1 (centres undefined) | x | x | 16µM* | x | x | u
COc1ccc(-c2noc(CSc3nnc(-c4ccc(Cl)cc4)n3C)n2)cc1OC | x | x | 16µM* | x | x | u
Cc1c(C)n(C)c2ccc(C(=O)NCCCN3CCOCC3)cc12 | 9% | -2% | 14% | -21 | -1% | -2%
COC(=O)CSc1ccc(-c2nc3ccc(C)cc3[nH]2)cn1 | u | -1% | u | -90* | 14% | -28%
COc1cc(C2=NOC(C(=O)NCc3cccs3)C2)cc(OC)c1OC (centres undefined) | 1% | 5.8µM* | 1.6µM* | 0 | 7.3µM* | 2.3µM*
CCN(C[C@H]1N[C@@](Cc2ccccc2)(C(=O)OC)[C@H]2C(=O)N(C)C(=O)[C@@H]12)C(=O)C1CCCCC1 | 14% | 2% | -25% | 4 | -4% | -26%
Cc1cccc(N2CCN(C(=O)N3CCOCC3)CC2)c1C | 0% | 16µM* | 21µM* | 60 | u | u
COc1ccc(Oc2c(Cl)cnn(-c3ccc(F)cc3)c2=O)cc1 | u | u | u | -112* | u | u
COc1ccc(CNCC(O)(c2ccc(F)cc2)c2ccc(F)cc2)cc1 | u | u | 13µM* | -89* | u | u
CCC(=O)Nc1ccc2c(c1)OC[C@@H](C)N(Cc1ccccc1F)C[C@@H](C)[C@@H](OC)CN(C)C2=O | x | 11% | -15% | 1 | 16% | -29%
O=C(Cc1ccccc1)NCc1ccc(-n2cccc2)cc1 | -3% | 5.2µM* | 3.7µM* | 26 | 5.8µM* | 3.3µM*
Cc1ccc(-c2c[n+](CC(=O)Nc3nc(-c4ccc(F)cc4)cs3)c3n2CCC3)cc1 | 5% | 21µM* | 10µM* | -100* | 23µM* | 12µM*
O=C(CCN1C(=O)/C(=C\c2ccccc2F)SC1=S)N1CCCCC1 | 0% | -3% | 2.9µM* | u | 0% | 3.7µM*
O=CN1CCCN(C(=O)c2cc(NC(=O)c3ccccc3)cc3ncn(C4CCCC4)c23)CC1 | x | x | -13% | x | x | 20%
Cc1cc(=O)[nH]c(SCC(=O)Nc2cc(S(=O)(=O)N3CCCC3)ccc2Cl)n1 | -2% | -5% | 11% | 35 | -7% | -19%
O=C(Nc1cccc(-c2nc3ccccc3o2)c1)C(F)(F)F | x | x | 2.9µM* | x | x | 3.7µM*
CCCCSCCCNC(=O)c1cn(C)c2ccc(S(=O)(=O)N3CCCCC3)cc2c1=O | x | x | -17% | x | x | -10%
CNc1cnn(-c2ccccc2)c(=O)c1Cl | 23% | 16% | u | 4 | 23% | u
Cc1c(C(=O)N2CCCCC2)c(S(=O)(=O)N(C)Cc2ccccc2)c(C)n1C | 12% | -2% | 4% | -8 | -2% | -12%
COC(=O)c1ccc(C2c3c(-c4ccccc4O)n[nH]c3C(=O)N2Cc2ccncc2)cc1 (centres undefined) | x | x | u | x | x | 18µM*
COc1cc2cc(C(c3nnnn3Cc3ccc(F)cc3)N3CCCCCC3)c(=O)[nH]c2cc1OC (centres undefined) | -8% | -3% | u | -15 | u | -20%
SMILES | ELG1 repair inh | HT1080-NT tox | DT40 TDP1 no CPT | IL1B secr inh | HT1080 IDH1KD tx | TDP1 cell CPT
NS(=O)(=O)c1ccc(Nc2nc(-c3ccc(F)cc3)cs2)cc1 | 2% | u | 21µM* | -88* | 15µM* | 18µM*
COc1ccc(-n2ccnc(NCCc3ccccc3)c2=O)cc1OC | x | x | 21µM* | x | x | u
O=C1CCC(C(=O)OCC(=O)Nc2ccc(SC(F)F)cc2)=NN1 | x | 6% | -3% | -18 | 2% | 0%
CSCc1cccc(C(=O)OC(C)C(=O)Nc2c(C)n(C)n(-c3ccccc3)c2=O)c1 (centres undefined) | -15% | 11% | 6% | -20 | 4% | 16%
CCNC(=S)N/N=C/c1cc(C)n(-c2ccc(Cl)cc2)c1C | u | -17% | 21µM* | u | -17% | 18µM*
COc1ccc(C2C(C#N)C(C#N)N3CCCN23)cc1 (centres undefined) | 8% | 1% | -14% | -8 | -1% | -11%
Cc1ccc(S(=O)(=O)N(CC(=O)Nc2ccc3c(c2)OCO3)c2ccc(C)c(Cl)c2)cc1 | x | x | u | x | x | 16µM*
CCN(CC)CCCC(C)NC(=O)c1ccc(C(F)(F)F)cc1 (centres undefined) | 3% | -1% | u | -50* | -3% | 0%
Cc1ccc(C)c(NC(=O)C2C3CCCC2C3c2ccccc2)c1 (centres undefined) | 18% | 12% | -16% | 0 | 3% | u
Cc1nc2cc(-c3ccccc3)nn2c(C)c1CCC(=O)NCc1cccc(Cl)c1 | x | x | u | x | x | 26µM*
CCOc1ccc(/C=N/NC(=O)c2nnn(-c3nonc3N)c2-c2ccc(OCC)cc2)cc1 | u | -2% | 4% | 23 | -2% | 4%
